A short description of assay [1]: NCI Yeast Anticancer Drug Screen. Data for the rad50 strain (AID 155).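 Also: 0% = growth of vehicle-only cultures of the same strain.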 To be noted: S. cerevisiae rad50 strain growth inhibition; at 50.0 µM; hits give high values. Summed up:
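Readout: growth inhibition relative to vehicle-treated cultures. Compound exposure was carried out in a genetically defined yeast strain deficient in DNA damage repair.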

Assay [2] is described as follows: NCI Yeast Anticancer Drug Screen. Data for the mec2-1 strain (AID 157). The following applies: S. cerevisiae mec2-1 strain, at 50.0 µM, hits give high values. Put shortly: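 Each compound was tested on mec2-1 yeast, a strain altered in DNA damage repair or cell cycle control. Growth inhibition is reported relative to vehicle.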
A short description of assay [3]: NCI Yeast Anticancer Drug Screen. Data for the sgs1 mgt1 strain (AID 161).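 Also: 0% = growth of cultures given vehicle only.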 The following applies: S. cerevisiae sgs1 mgt1 strain, at 50.0 µM, hits give high values. Summed up:
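Genetically altered yeast, compound exposure, growth inhibition relative to vehicle.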

Assay [4] is described as follows: NCI Yeast Anticancer Drug Screen. Data for the cln2 rad14 strain (AID 165).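 Also: 0% = growth equal to vehicle treated cultures.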 The following applies: S. cerevisiae cln2 rad14 strain, at 50.0 µM, hits give high values. Put shortly: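 Test compounds were added to cln2 rad14 yeast cultures; inhibition of growth was then determined by comparison with vehicle treatment.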
Assay [5] is described as follows: NCI Yeast Anticancer Drug Screen. Data for the bub3 strain (AID 167). To be noted: S. cerevisiae bub3 mutant strain, at 50.0 µM, hits give high values. Put shortly:
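Readout: yeast growth inhibition, expressed relative to vehicle-only wells. The test organism is a mutant strain from a panel with lesions in DNA repair or checkpoint genes.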

Assay [6] can be described thus: NCI Yeast Anticancer Drug Screen. Data for the mlh1 rad18 strain (AID 175). The following applies: S. cerevisiae mlh1 rad18 strain growth inhibition; at 50.0 µM; hits give high values. Summed up:
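Inhibition values reflect reduced growth of mutant yeast versus vehicle-treated controls following compound exposure; the mutations affect DNA damage repair.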

About 79,000 compounds went through this panel and 15% of them were active in at least one assay; those are over-represented in the sample as a whole. A number with no mark means an inactive call. The source made the active and inactive calls. Rule as the data show it: active = growth inhibition above about 70%; inactive = the rest.

`CC(=O)NNc1nc(C)c(C(=O)/C=C/c2ccc(Cl)cc2)s1`: the growth inhibition in assay [1] was 44.2%; in assay [2], 12.7%; in assay [3], 21.7%; in assay [4], 27.4%; in assay [5], 19%; in assay [6], 30.2%.

With `O=[N+]([O-])c1ccc(COP(=O)(OCc2ccc([N+](=O)[O-])cc2)OCc2ccc([N+](=O)[O-])cc2)cc1`, the growth inhibition was -8% in assay [1]; -2.35% in assay [2]; 2.9% in assay [3]; -46.5% in assay [4]; 25.3% in assay [5]; 4.75% in assay [6].

With `CCC(=O)CCc1ccc(OC)cc1`, the growth inhibition in assay [1] is 4.55%; in assay [2], -6.75%; in assay [3], -3.85%; in assay [4], -20.6%; in assay [5], -12.2%; in assay [6] it was -13.8%.

Regarding `OCCOc1ccc2ccccc2c1-c1c(OCCO)ccc2ccccc12`, the growth inhibition was 98.5% (active) in assay [1]; 95.7% (active) in assay [2]; 98.5% (active) in assay [3]; 97.7% (active) in assay [4]; 98.9% (active) in assay [5]; 98.6% (active) in assay [6].

`O=C1CCSC(=S)N1c1ccc(F)cc1`: the growth inhibition in assay [1] was 7.15%; in assay [2], -1.4%; in assay [3], 2.2%; in assay [4], -32.5%; in assay [5], -22.9%; in assay [6], 6.2%.

Consider `CC1CCCc2c(CC3CC(=O)NC(=O)C3)nc(N)nc21` (stereo not given), for which the growth inhibition is 6.75% in assay [1]; 5.25% in assay [2]; -18.8% in assay [3]; -7.85% in assay [4]; -4.7% in assay [5]; -23.4% in assay [6].

Take `Cc1cccc[n+]1CC(=O)c1ccc(Cl)cc1`: the growth inhibition is -8.05% in assay [1]; 3.25% in assay [2]; 1.05% in assay [3]; -44.8% in assay [4]; -4% in assay [5]; 3.65% in assay [6].

For the compound `O=c1[nH]c(Br)nc2c(Br)c[nH]c12`, the growth inhibition is -17.1% in assay [1]; -0.15% in assay [2]; -18.4% in assay [3]; -12.8% in assay [4]; -22.2% in assay [5]; -18.9% in assay [6].

`CCCCN(CCCC)CC(O)c1cc(-c2ccc(Cl)cc2)nc2c(Cl)cc(Cl)cc12` (stereo not given): the growth inhibition is 26.4% in assay [1]; 5.05% in assay [2]; 10.3% in assay [3]; 18.1% in assay [4]; 0.45% in assay [5]; 28.9% in assay [6].

Consider `CC(=O)c1ccc(N2C(=O)CC(NC3CCCCC3)C2=O)cc1` (stereo not given), for which the growth inhibition is -7.4% in assay [1]; 7.1% in assay [2]; 9.45% in assay [3]; -2.15% in assay [4]; 1.65% in assay [5]; -17.4% in assay [6].

Turning to `O=c1c2c(nc3n1CCC3)sc1c(O)c(Br)ccc12`, the growth inhibition in assay [1] was -44.7%; in assay [2], -26.6%; in assay [3], -46.7%; in assay [4], -25.1%; in assay [5], -40%; in assay [6] it was -52.1%.

For `COc1ccc2c(c1)OC[C@@H]1c3cc(NS(=O)(=O)c4ccccc4)cc(OC)c3O[C@H]21`, the growth inhibition was 10.9% in assay [1]; 32.5% in assay [2]; 47.8% in assay [3]; 30.3% in assay [4]; 58.8% in assay [5]; 52.6% in assay [6].

As for `NC(=O)C(CO)NC(=O)c1ccc[n+](Cc2ccccc2)c1` (stereo not given), the growth inhibition in assay [1] is 5.3%; in assay [2], -1.6%; in assay [3], -1.2%; in assay [4], -4.5%; in assay [5], 0.15%; in assay [6] it was 27.9%.

As for `CCOC(=O)N1CC2CCc3c(ccc4ccccc34)N2C1=O` (stereo not given), the growth inhibition is -2.35% in assay [1]; 10.5% in assay [2]; -4.5% in assay [3]; -3.6% in assay [4]; 7.4% in assay [5]; 14.2% in assay [6].

For `CCC(=O)N1C(=O)C(C)C23c4ccccc4C(=O)N2CCCN13` (stereo not given), the growth inhibition in assay [1] is 4.35%; in assay [2], -13.1%; in assay [3], -1.8%; in assay [4] it was 11.1%; in assay [5] it was 1.8%; in assay [6], 15.8%.

Consider `CSc1nc(NC2OCC(O)C(O)C2O)cc(=O)n1C` (stereo not given), for which the growth inhibition is 7.25% in assay [1]; -0.45% in assay [2]; 7.4% in assay [3]; -4.9% in assay [4]; -26.9% in assay [5]; -2.95% in assay [6].

In the case of `O=C(O)c1ccc(NC(=S)NC(=O)c2cccc([N+](=O)[O-])c2)cc1`, the growth inhibition is 5.55% in assay [1]; 16% in assay [2]; 16% in assay [3]; 16.8% in assay [4]; 23.6% in assay [5]; 23.6% in assay [6].

For `Cc1cc2nc(NN)[nH]c2cc1C`, the growth inhibition in assay [1] is 5.15%; in assay [2] it was 7.15%; in assay [3] it was -17.5%; in assay [4], -10%; in assay [5], -26.4%; in assay [6] it was 22.1%.

For `CCCCCCCCCCCCCCCC1=NN(c2ccccc2)C(=O)C1N=Nc1ccccc1` (stereo not given), the growth inhibition was 8.2% in assay [1]; -8.95% in assay [2]; -0.75% in assay [3]; -10.2% in assay [4]; -3.3% in assay [5]; 2.05% in assay [6].

In the case of `COc1ccc2nc3c([N+](=O)[O-])ccc(NCCCN(C)C)c3c(NCCCN(C)C)c2c1`, the growth inhibition in assay [1] is -5.15%; in assay [2], 9.3%; in assay [3], 11.7%; in assay [4], 38.3%; in assay [5] it was -28.4%; in assay [6], -1.6%.
